A short description of test [1]: A CellTox Green Cytotoxicity Assay to monitor cytotoxicity in HEK293 cells - 32 hour (AID 1224881). Further: nearly all actives have a fitted effect of over 40% in size. Further: potency means the concentration at half of the fitted maximal effect. The procedure, abridged: (§1)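 Homogeneous no-lysis format: HEK293 cell suspension mixed with CellTox Green reagent, seeded, incubated 5 h at 37 C/5% CO2, then dosed by pintool with compound in DMSO.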
Test [2] is described as follows: A CellTox Green Cytotoxicity Assay to monitor cytotoxicity in HepG2 cells - 0 hour (AID 1224882). Further: nearly all actives have a fitted effect of over 35% in size. Further: potency means the concentration at half of the fitted maximal effect. The procedure, abridged: (§2)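 Fluorescent DNA-binding dye, 600 HepG2 cells/well, 5 h preincubation then compound in DMSO; same plates read at 0–40 h, 37 C.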
The nature of test [3]: A CellTox Green Cytotoxicity Assay to monitor cytotoxicity in HepG2 cells - 32 hour (AID 1224883). Further: nearly all actives have a fitted effect of over 50% in size. Further: potency means the concentration at half of the fitted maximal effect. The procedure, abridged:
as §2

A short description of test [4]: A CellTox Green Cytotoxicity Assay to monitor cytotoxicity in HEK293 cells - 8 hour (AID 1224884). Further: nearly all actives have a fitted effect of over 35% in size. Further: potency means the concentration at half of the fitted maximal effect. Summed up:
as §1

Test [5] can be described thus: qHTS RealTime-Glo MT Cell Viability Assay in HepG2 cells - 16 hour (AID 1224885). Further: nearly all actives have a fitted effect of over 50% in size. Further: potency means the concentration at half of the fitted maximal effect. Summed up: (§3)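 Cells + NanoLuc/prosubstrate dispensed (600 cells/well) → 5 h at 37 C/5% CO2 → compounds in DMSO transferred → 40 h incubation at 37 C, luminescence read at 0, 8, 16, 24, 32, 40 h.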
Test [6] can be described thus: qHTS RealTime-Glo MT Cell Viability Assay in HEK293 cells - 24 hour (AID 1224886). Further: top concentration of the series differs between compounds; nearly all actives have a fitted effect of over 50% in size. Summed up:
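Tox21 10K qHTS, HEK293, 600 cells/well, RealTime-Glo reagent co-dispensed with cells; 5 h preincubation, compound by pintool, 37 C, luminescence at 0–40 h.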

Test [7] in a line: A CellTox Green Cytotoxicity Assay to monitor cytotoxicity in HEK293 cells - 16 hour (AID 1224888). Further: nearly all actives have a fitted effect of over 35% in size. The procedure, abridged: as §1
Test [8] can be described thus: qHTS RealTime-Glo MT Cell Viability Assay in HepG2 cells - 0 hour (AID 1224889). Further: nearly all actives have a fitted effect of over 50% in size. The procedure, abridged: as §3
Test [9] can be described thus: A CellTox Green Cytotoxicity Assay to monitor cytotoxicity in HepG2 cells - 8 hour (AID 1224890). Further: nearly all actives have a fitted effect of over 45% in size. Further: potency means the concentration at half of the fitted maximal effect. Summed up: as §2
The nature of test [10]: qHTS assay to identify small molecule antagonists of the androgen receptor (AR) signaling pathway using the MDA cell line in the presence of 0.5 nM R1881 - cell viability counter screen (AID 1259242). Further: nearly all actives have a fitted effect of over 45% in size. The procedure, abridged:
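Human breast carcinoma MDA-kb2 cells, cultured without CO2, receive compounds alongside 0.5 nM (final) R1881 agonist. After 16 hr at 37C, viability is taken as live-cell protease signal.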

Test [11] deals with Estrogen receptor (Homo sapiens) (UniProt P03372). Put plainly: qHTS assay to identify small molecule antagonists of the estrogen receptor alpha (ER-alpha) signaling pathway using the BG1 cell line in the presence of 0.1 nM 17-beta-estradiol (AID 1259244). Further: nearly all actives have a fitted effect of over 50% in size. The procedure, abridged:
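Seeding of stripped-serum-adapted VM7Luc4E2 cells, 24 h attachment, compound transfer, then 0.1 nM final 17beta-estradiol; after 22 h incubation, ONE-Glo reagent and luminescence reading.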

Test [12] is described as follows: qHTS assay to identify small molecule phospholipidosis (PLD) inducers (AID 1259344; active means well fitted curve in the direction sought with a large enough effect; an effect the other way counts as inactive or inconclusive). Summed up: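 Read-out is LipidTOX Red fluorescence (ex 595/em 615) imaged in HepG2 cells after 24 h compound exposure at 37 C, with Hoechst nuclear counterstain (ex 352/em 461) allowing per-cell normalisation.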
A short description of test [13]: qHTS assay to identify small molecule HDAC inhibitors (AID 1259364).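 Further: wild-type HCT-116 cells with endogenous class I/II HDAC activity; top concentration of the series differs between compounds; nearly all actives have a fitted effect of over 45% in size.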 The procedure, abridged: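 After a 2 hr compound incubation (37C, 5% CO2), HCT-116 cells seeded at 1,500/well the day before received HDAC-Glo reagent; signal read as luminescence after 30 min at room temperature.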
Test [14] can be described thus: qHTS assay to identify small molecule HDAC inhibitors - cell viability counter screen (AID 1259365). Summed up:
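Wild-type HCT-116 cells, 1,500/well, cultured overnight, then compound-treated 2 h at 37 C. Viability measured as ATP luminescence with CellTiter-Glo after 30 min at room temperature.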

The nature of test [15]: qHTS assay to identify small molecule agonists of the sonic hedgehog signaling (Shh) pathway - cell viability counter screen (AID 1259366). Further: nearly all actives have a fitted effect of over 50% in size. Further: potency means the concentration at half of the fitted maximal effect. The procedure, abridged: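 NIH/3T3-derived Gli1-Luc reporter cells, 2,000 per well, received compound after 4 h and were treated about 23 h at 37C. Viability measured in the same wells by CellTiter-Fluor fluorescence after 1 h.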
A short description of test [16]: qHTS assay to identify small molecule agonists of the sonic hedgehog signaling (Shh) pathway (AID 1259368; calls by dose curve;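 further: NIH/3T3-derived 3T3Gli1-Luc cells carrying a stable Gli1-driven firefly luciferase reporter; series mostly up to about 92 µM; nearly all actives have a fitted effect of over 15% in size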). The procedure, abridged:
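Stable NIH/3T3 Gli1-Luc reporter clone; 24 hr cpd exposure after a 4 hr settling period; luminescence endpoint.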

Test [17] is described as follows: qHTS assay to identify small molecule antagonists of the estrogen receptor alpha (ER-alpha) signaling pathway using the BG1 cell line in the presence of 0.1 nM 17-beta-estradiol - cell viability counter screen (AID 1259241). Further: nearly all actives have a fitted effect of over 40% in size. The procedure, abridged:
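VM7Luc4E2 cells (endogenous full-length ER-alpha, 4xERE-luciferase), cultured 5 days in charcoal-stripped serum, exposed to compounds with 0.1 nM 17beta-estradiol (final) for 22 hr at 37C. Viability read in same wells as live-cell protease fluorescence after 30 min.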

Test [18] in a line: qHTS RealTime-Glo MT Cell Viability Assay in HEK293 cells - 8 hour (AID 1224887). Summed up:
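Measured as luminescence from the same continuously cultured HEK293 wells at successive time points (0, 8, 16, 24, 32, 40 h) after compound addition. Reagent present from seeding; dosing at 5 h; incubation 37 C.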

Test [19] is described as follows: qHTS assay to identify small molecule antagonists of the sonic hedgehog signaling (Shh) pathway - cell viability counter screen (AID 1259367). Further: nearly all actives have a fitted effect of over 55% in size. Further: potency means the concentration at half of the fitted maximal effect. The procedure, abridged: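 Fluorescence read-out (CellTiter-Fluor, 1 hr at 37C) taken after 23 hr compound treatment of 3T3 Gli1-Luc cells stimulated with conditioned medium. Cells were seeded at 2,000 per well and pre-incubated 4 hr.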

In test [20] the target is Androgen receptor (Homo sapiens) (UniProt P10275). The test is described as follows: qHTS assay to identify small molecule antagonists of the androgen receptor (AR) signaling pathway using the MDA cell line in the presence of 0.5 nM R1881 (AID 1259243). Further: nearly all actives have a fitted effect of over 50% in size. The procedure, abridged:
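Cells: MDA-kb2 (MMTV-luc). Stimulus: 0.5 nM R1881. Time: 16 hr, 37C, no CO2. Detection: ONE-Glo luminescence after 30 min at RT.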

Where “and” joins values, the source holds several entries; their conditions need not be identical. Equal entries are not always repeated. Results filed as inconclusive are left out. Where a structure was tested more than once in an assay, its records may differ in their call. Calls of active or inactive are those of the source. Unless noted, the call rests on the fitted dose curve; in most records, active means well fitted curve in the direction sought with a large enough effect in the repeat runs; inconclusive means weak or mixed curves; inactive means no such curve, though single readings can be large; an effect the other way counts as inactive or inconclusive.

Estrogen receptor (Homo sapiens), sequence (P03372 whole entry, looked up): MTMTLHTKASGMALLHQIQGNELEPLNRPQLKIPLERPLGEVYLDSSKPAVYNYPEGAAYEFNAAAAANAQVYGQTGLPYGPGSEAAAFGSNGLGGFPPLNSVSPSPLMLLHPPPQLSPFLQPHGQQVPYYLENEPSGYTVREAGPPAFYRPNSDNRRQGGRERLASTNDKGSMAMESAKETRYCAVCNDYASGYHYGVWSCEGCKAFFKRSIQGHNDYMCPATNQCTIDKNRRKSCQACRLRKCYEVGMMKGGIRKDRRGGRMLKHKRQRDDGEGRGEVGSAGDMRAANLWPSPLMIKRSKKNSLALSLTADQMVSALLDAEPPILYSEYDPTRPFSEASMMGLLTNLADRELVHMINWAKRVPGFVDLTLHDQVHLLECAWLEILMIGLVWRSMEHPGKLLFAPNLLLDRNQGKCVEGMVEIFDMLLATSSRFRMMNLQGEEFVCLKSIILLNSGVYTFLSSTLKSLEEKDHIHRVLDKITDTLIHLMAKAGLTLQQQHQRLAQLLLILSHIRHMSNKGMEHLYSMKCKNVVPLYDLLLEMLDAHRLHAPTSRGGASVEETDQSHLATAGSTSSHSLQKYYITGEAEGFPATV
Androgen receptor (Homo sapiens), sequence (P10275 whole entry, looked up): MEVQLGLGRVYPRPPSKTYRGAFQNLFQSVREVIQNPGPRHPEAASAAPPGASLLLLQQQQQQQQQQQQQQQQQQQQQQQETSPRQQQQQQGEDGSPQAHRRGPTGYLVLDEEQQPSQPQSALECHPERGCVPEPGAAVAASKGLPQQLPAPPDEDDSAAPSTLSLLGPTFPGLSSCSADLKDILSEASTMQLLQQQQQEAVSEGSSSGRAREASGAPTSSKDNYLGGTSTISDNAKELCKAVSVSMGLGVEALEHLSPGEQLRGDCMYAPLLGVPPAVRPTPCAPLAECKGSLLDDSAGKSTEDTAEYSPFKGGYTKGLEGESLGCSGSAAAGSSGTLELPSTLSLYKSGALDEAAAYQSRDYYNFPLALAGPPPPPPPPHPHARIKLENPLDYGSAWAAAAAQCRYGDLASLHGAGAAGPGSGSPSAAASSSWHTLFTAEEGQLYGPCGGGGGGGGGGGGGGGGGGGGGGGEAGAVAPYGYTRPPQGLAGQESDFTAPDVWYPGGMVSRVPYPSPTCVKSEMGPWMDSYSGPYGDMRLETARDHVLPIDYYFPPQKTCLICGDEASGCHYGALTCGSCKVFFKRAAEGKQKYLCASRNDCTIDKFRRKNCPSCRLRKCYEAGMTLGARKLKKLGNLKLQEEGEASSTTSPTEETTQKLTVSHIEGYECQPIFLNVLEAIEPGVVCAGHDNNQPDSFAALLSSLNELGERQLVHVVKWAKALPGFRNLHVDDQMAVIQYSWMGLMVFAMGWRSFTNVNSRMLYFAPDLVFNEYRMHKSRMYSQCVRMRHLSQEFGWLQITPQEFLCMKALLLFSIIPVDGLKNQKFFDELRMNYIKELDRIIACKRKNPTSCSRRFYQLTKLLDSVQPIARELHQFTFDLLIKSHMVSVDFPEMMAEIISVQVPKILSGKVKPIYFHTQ

As for `OC[C@@H](O)[C@@H](O[C@@H]1O[C@H](CO)[C@H](O)[C@H](O)[C@H]1O)[C@H](O)[C@@H](O)CO`, the Potency entry in test [1], in [2], in test [3], in test [4], in test [5] and in test [6] was “inactive” throughout. The Potency entry in test [7], in test [8], in test [9], in test [10], in [11] and in [12] was “inactive” throughout. The Potency entry in test [13], in test [15] and in test [16] was “inactive” throughout. Also, the outcome in test [14] was inactive.
As for `Nc1ccc(N)c(Cl)c1`, the Potency entry in test [1] is “inactive and 27.5 µM (active)”; in [2], “inactive and 38.9 µM (active)”; in test [3] it was “inactive and 43.6 µM (active)”; in [4], “inactive and 27.5 µM (active)”; in [5] it was “inactive and 43.6 µM (active)”; in test [9], “inactive and 38.9 µM (active)”. Further, the Potency in test [15] was 61 µM (active). In addition, the Potency result in [6], in [8], in test [17], in test [10], in test [13] and in [16] was “inactive” throughout. Further, the compound was called inactive in test [14].
As to `Cc1cccc(Nc2ccccc2C(=O)O)c1C`, the Potency entry in test [1], in test [2], in [3], in [4], in [5] and in test [7] was “inactive” throughout. Besides, the Potency result in [8], in [9], in [17], in [10], in test [12] and in [13] was “inactive” in each case. Besides, the Potency entry in test [15] and in test [16] was “inactive” each time. In test [14], the call was inactive.
Regarding `NCCN`, the Potency result in [1], in [2], in test [3], in test [4], in [5] and in test [7] was “inactive” in each case. For the same compound, the Potency entry in test [8], in test [9], in test [10], in test [11], in test [12] and in [13] was “inactive” in each case. In addition, the Potency entry in test [15] and in [16] was “inactive” in each case. For the same compound, the result in test [14] was inactive.
For the compound `Cc1ccc(/C(=C\CN2CCCC2)c2ccccn2)cc1`, the Potency entry in test [1], in test [2], in test [3], in test [5], in test [6] and in test [18] was “inactive” in each case. The Potency entry in test [7], in test [8], in [9], in [17], in [10] and in test [11] was “inactive” each time. Besides, the Potency result in [12], in test [13], in test [15] and in [16] was “inactive” throughout. Further, in test [14], the call was inactive. The Potency in test [19] was 36.2 µM (active) and inactive.
In the case of `CN(Cc1cnc2nc(N)nc(N)c2n1)c1ccc(C(=O)N[C@@H](CCC(=O)O)C(=O)O)cc1`, the Potency entry in test [1], in test [2], in [3], in test [4], in [5] and in test [7] was “inactive” each time. Also, the Potency entry in [8], in test [9], in [17], in [10], in test [20] and in [11] was “inactive” throughout. For the same compound, the Potency result in [12], in test [13], in [15] and in test [16] was “inactive” each time. In addition, the compound was called inactive in test [14].
Turning to `CC(=O)Nc1ccc2c(c1)Cc1cc(NC(C)=O)ccc1-2`, the Potency result in test [1], in test [2], in test [3], in test [4], in [5] and in test [18] was “inactive” throughout. The Potency result in test [7], in test [8], in test [9], in test [17], in test [10] and in test [11] was “inactive” in each case. In addition, the Potency result in test [13], in test [15] and in [16] was “inactive” in each case. Besides, the outcome in [14] was inactive.
